Compound activity deposited in PubChem by National Center for Advancing Translational Sciences (NCATS).
Shown are actives, neighbours in structure and some others; about 14% of the full set was active somewhere.
HADH2 inhib: inhibitors of human HADH2 dehydrogenase; Q99714; recombinant HADH2, NADH fluorescence, beta-hydroxybutyryl-CoA; Potency, µM (titrated, usually from 57.1 µM), inactives show at the highest dose activity change, negative = inhibition, actives largely listed as inhibitors; 3.4% of 73,000 active; AID 886; further: potency means the concentration at half of the fitted maximal effect; on the % scale 0 is the no-effect control and ±100 the full control effect; nearly all actives have a fitted effect of over 60% in size
Target sequence (Q99714 whole entry, looked up, one chain of several): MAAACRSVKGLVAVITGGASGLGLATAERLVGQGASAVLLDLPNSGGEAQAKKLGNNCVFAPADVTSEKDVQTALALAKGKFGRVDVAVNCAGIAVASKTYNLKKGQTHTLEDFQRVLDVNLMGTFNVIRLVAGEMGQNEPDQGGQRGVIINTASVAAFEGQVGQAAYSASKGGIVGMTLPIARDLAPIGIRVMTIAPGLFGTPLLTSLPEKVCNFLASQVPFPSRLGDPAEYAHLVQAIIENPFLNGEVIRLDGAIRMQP
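His-tagged recombinant enzyme from E. coli, 20 nM, preincubated 15 min RT with compound; reaction started with 1 mM NAD+ and 90 uM beta-hydroxybutyryl-CoA in 100 mM Tris-HCl pH 9.0. NADH fluorescence (ex 360/em 450) read over 4 min; last-minus-first difference.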
AID923: qHTS Assay for Allosteric/Competitive Inhibitors of Caspase-1: Spectroscopic Profiling in AFC Spectral Region; AID 923, 2007; Potency, µM (highest dose often 57.5 µM), for the others: top-dose fluorescence increase, most hits filed as activators; compound fluorescence, AFC spectral region (405/520 nm); 1.1% of 75,000 active; further: potency means the concentration at half of the fitted maximal effect; 0% is about no effect
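Titrations up to 57 uM read every 20 sec for 3 min (405/520 nm) with 50 nM caspase 1 and 5 uM Ac-WEHD-AFC, pH 7.5 HEPES buffer. Fluorescence-vs-time intercept gave baseline, scaled against on-plate AFC standard.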
4MU fluor: 4-MU region autofluorescence. compound autofluorescence, 340/450 nm, 4-MU equivalents; active compounds read high. max dye-equivalent concentration, M. 11% of 59,000 active. AID 589; in the data active means max dye-equivalent concentration above about 10 nM; inconclusive means mostly about 1.1 nM to 9.6 nM
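Intrinsic fluorescence at 340/450 nm (ex/em) was read after 15 min at room temperature in pH 8.0, 100 mM Tris. Each compound concentration expressed as 4-MU-equivalent concentration from a six-point 4-MU standard series on each plate.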
CRE-bla Fsk: modulators of forskolin-stimulated CRE signaling in CHO cells; CHO CRE-bla reporter (cAMP response element driving beta-lactamase), forskolin EC10, beta-lactamase ratio; AID 662; Potency, µM (doses to about 38.2 µM), without a hit: at the highest dose activity change, negative = inhibition, actives largely listed as activators; 2.5% of 71,000 active; active means well fitted activation curve with a large enough effect in the signal ratio, with a control signal flat, not every such curve was filed as active; inconclusive means small, poorly fitted or top-dose-only effect, or effect the other way, or a change in a side signal; the % refers to the signal ratio; further: potency means the concentration at half of the fitted maximal effect; % of control where 0% means no effect
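qHTS titration format; CRE-bla CHO reporter; stimulus EC10 NKH 477, a water-soluble forskolin. Read: CCF4 460/530 nm ratio. Potency expressed as AC50 for activators or inhibitors.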
A350 fluor: A350 region autofluorescence; 11% of 59,000 active; max dye-equivalent concentration, M; Compound autofluorescence, 340/450 nm, Alexa 350 dye-equivalents; active compounds read high; AID 590; in the data active means max dye-equivalent concentration above about 10 nM; inconclusive means mostly about 1.1 nM to 9.6 nM
HSD17B inhib: inhibitors of human HSD17B10 dehydrogenase | Potency, µM (top dose mostly 57.1 µM), for the others: at the top dose activity change, negative = inhibition, usual class: inhibitors | Q99714 | 7.6% of 75,000 active | recombinant HSD17B10, NADH fluorescence kinetic;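 further: the protocol describes HADH2 (HSD17B10) and not the HSD17B4 of the title; potency means the concentration at half of the fitted maximal effect; on the % scale 0 is the no-effect control and ±100 the full control effect; nearly all actives have a fitted effect of over 70% in size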
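Enzyme plus compound, 15 min room temperature; substrate mix added (NAD+ 1 mM, beta-hydroxybutyryl-CoA 90 uM final); plates read kinetically for NADH fluorescence. HADH2 was His-tagged, E. coli-derived, 20 nM.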
An asterisk follows results filed as active; [ ] = dose if it differs, or a comment. Unless noted, the call rests on the fitted dose curve; in most records, active means well fitted curve in the direction sought with a large enough effect; inconclusive means small, poorly fitted or top-dose-only effect, or another doubt; inactive means no such curve, though single readings can be large; an effect the other way counts as inactive or inconclusive.

`COc1ccc(CNc2nc(-c3ccccc3OC)nc3ccccc23)c(OC)c1` gave HADH2 inhib inconclusive, AID923 -1%, 4MU fluor 1e-08M*, CRE-bla Fsk 10µM*, A350 fluor 1.2e-08M* and HSD17B inhib -2%.
`COC(=O)C(CC(=O)c1ccc(Br)cc1)n1ccnc1` (stereo not given) gave HADH2 inhib inconclusive, AID923 2%, 4MU fluor inactive, CRE-bla Fsk inconclusive, A350 fluor inactive and HSD17B inhib 25µM*.
For COc1cccc(NS(=O)(=O)c2ccc3c(c2)n(C)c(=O)c(=O)n3C)c1 the results were HADH2 inhib -9%, AID923 1%, 4MU fluor inactive, CRE-bla Fsk -16%, A350 fluor inactive and HSD17B inhib -3%.
Screening CC1=C(C(=O)NCc2ccccc2)C(c2cccs2)n2ncnc2N1 (stereo not given) returned HADH2 inhib 6%, AID923 4%, 4MU fluor inconclusive, CRE-bla Fsk -5%, A350 fluor inconclusive and HSD17B inhib -5%.
For COCc1c(C(=O)OCC(=O)N2c3ccccc3NC(=O)C2(C)C)oc2ccccc12 the results were HADH2 inhib 8%, AID923 0%, 4MU fluor 2.2e-08M*, CRE-bla Fsk inconclusive, A350 fluor 2.9e-08M* and HSD17B inhib -6%.
`CCOC(=O)c1oc2nc(C)c3c(c2c1N)CC(C)(C)OC3` gave HADH2 inhib -109%, AID923 3%, 4MU fluor 9e-07M*, CRE-bla Fsk 3%, A350 fluor 1.2e-06M* and HSD17B inhib 32µM*.
`COc1ccc(C(=O)c2c(C)oc3ccc(O)c(CN4CCOCC4)c23)cc1` gave HADH2 inhib 6%, AID923 2% and HSD17B inhib -7%.
Screening COCCn1c(=O)[nH]c2cc(C(=O)NCC3CCCO3)ccc2c1=O (stereo not given) returned HADH2 inhib 86%, AID923 0%, 4MU fluor 3.3e-08M*, CRE-bla Fsk -4%, A350 fluor 3.1e-08M* and HSD17B inhib 32µM*.
Screening CCc1nc(N2CCN(C(=O)c3ccco3)CC2)c2oc3ccccc3c2n1 returned HADH2 inhib -5%, AID923 0%, 4MU fluor inconclusive, CRE-bla Fsk 3.2µM*, A350 fluor inconclusive and HSD17B inhib -25%.
`CCOC(=O)c1[nH]c2ccc(OC)cc2c1NC(=O)CCN1CCCC(C)C1` (stereo not given) gave 4MU fluor 6.1e-08M* and A350 fluor 7.2e-08M*.
For COc1cc2c(cc1OC)-c1cc(NC3CCCCCCC3)nc(=O)n1CC2 the results were HADH2 inhib -11%, AID923 3%, 4MU fluor 2.6e-08M*, CRE-bla Fsk 0.4µM*, A350 fluor 3.7e-08M* and HSD17B inhib inconclusive.
`CC(C)(C)c1ccc(CN2CCN([C@H](c3ccccc3)c3ccc(Cl)cc3)CC2)cc1` gave HADH2 inhib 13%[11.4 µM], AID923 0%[11.5 µM], 4MU fluor inactive, CRE-bla Fsk 1%[7.6 µM], A350 fluor inactive and HSD17B inhib 7%[11.4 µM].
For O=C(CCc1ccc(O)cc1)c1c(O)cc(O)cc1O[C@@H]1O[C@H](CO)[C@@H](O)[C@H](O)[C@H]1O the results were AID923 0% and HSD17B inhib 4%.
Screening CCOc1ccc(N=Cc2c(O)cc(C)oc2=O)cc1 returned HADH2 inhib -19%, AID923 3%, CRE-bla Fsk 7% and HSD17B inhib -7%.
Screening C(=C\c1ccccc1)/CSc1nnc(-c2ccccn2)n1Cc1ccco1 returned HADH2 inhib -10%, AID923 -1%, 4MU fluor inactive, CRE-bla Fsk inconclusive, A350 fluor inactive and HSD17B inhib -10%.
Screening COc1ccccc1Oc1cc(C#N)c(C#N)cc1-n1nnc2ccccc21 returned HADH2 inhib 9%, AID923 -1%, 4MU fluor inactive, CRE-bla Fsk -2%, A350 fluor inactive and HSD17B inhib inconclusive.
